# About 430 (27%) of roughly 1,600 compounds were called active. Cut-off read from the data, not from the text of the source: active = inhibition above about 29%; inactive = the rest. The list is a sample of the results.
# Molecular target: Melanocortin receptor 4 (Homo sapiens) (UniProt P32245)
# Assay: blockers of MC4R cAMP signaling – cell-based, TR-FRET, confirmation (AID 602195);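 note: 0% = agonist stimulated wells alone and 100% = agonist stimulated wells plus saturating reference antagonist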
# Details: MC4R-expressing cells, MTII-stimulated cAMP, at 6.5 µM, stronger effect = higher value
# Melanocortin receptor 4 (Homo sapiens), sequence (P32245 whole entry, looked up): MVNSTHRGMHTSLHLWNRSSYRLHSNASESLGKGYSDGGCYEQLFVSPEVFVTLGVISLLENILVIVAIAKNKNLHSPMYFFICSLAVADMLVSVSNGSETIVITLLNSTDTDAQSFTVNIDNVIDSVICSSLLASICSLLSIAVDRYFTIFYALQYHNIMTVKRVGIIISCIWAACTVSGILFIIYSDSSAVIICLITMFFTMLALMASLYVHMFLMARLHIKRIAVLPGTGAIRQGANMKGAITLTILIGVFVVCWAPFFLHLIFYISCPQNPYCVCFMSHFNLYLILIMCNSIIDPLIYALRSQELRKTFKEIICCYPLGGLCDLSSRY
row,Compound,inhibition
1,Cc1ccc(NC(=O)C(C)OC(=O)Cc2c[nH]c3ccccc23)cc1S(=O)(=O)N1CCOCC1 (configuration not stated),5.56% (inactive)
2,Cc1ccc(Sc2ccc(NC(=O)c3ccc(F)cc3)cc2C#N)cc1,24.9% (inactive)
3,COc1ccc(-c2n[nH]c(C)c2-c2ccccc2OC)c(O)c1,0.3% (inactive)
4,COc1ccc(C(C)C)cc1S(=O)(=O)Nc1ncn[nH]1,5.25% (inactive)
5,CC1(C)Cc2ccccc2-c2[nH]c(=S)[nH]c(=O)c21,36.1% (active)
6,COc1ccc(CCNC(=O)COC(=O)c2cnc(Cl)c(Cl)c2)cc1,36.7% (active)
7,CCOC(=O)c1cc(C)nc(S(C)(=O)=O)c1C#N,29.6% (active)
8,CC(C)Oc1ccc(/C=C(\NC(=O)/C=C/c2ccco2)C(=O)NCCc2nc3ccccc3[nH]2)cc1,-6.84% (inactive)
9,N#C/C=C1\Sc2ccccc2C(=O)N1CC(=O)N1CCN(S(=O)(=O)c2ccccc2)CC1,3.29% (inactive)
10,CN(C)C(CNC(=O)CCCOc1ccccc1)c1ccco1 (configuration not stated),-4.52% (inactive)
11,COC(=O)c1sc(-c2ccc(C(C)(C)C)cc2)cc1NC(=O)/C=C/C(=O)O,-6.9% (inactive)
12,CN(CC(=O)NCCc1ccccn1)S(=O)(=O)c1ccc(Cl)cc1,-19.7% (inactive)
13,CCOc1ccc(Nc2nc(Cl)nc(N3CCN(c4ccc(OC)cc4)CC3)n2)cc1,33.7% (active)
14,CCOC(=O)CSc1nc(N2CCOCC2)c2c(c1C#N)CC(C(C)C)OC2 (configuration not stated),8.67% (inactive)
15,O=C(COC(=O)[C@H](Cc1ccccc1)NC(=O)c1cccs1)Nc1cc(F)ccc1F,14.7% (inactive)
16,C=Cn1c(C(=O)O)ccc1-c1ccc(OC)cc1,-8.3% (inactive)
17,Cc1ccc(C(C(=O)NCC2CCCO2)N(C(=O)c2snc(C(N)=O)c2N)c2ccc(C(C)C)cc2)o1 (configuration not stated),10.5% (inactive)
18,O=C1/C(=C\c2ccc([N+](=O)[O-])cc2)CS(=O)(=O)C/C1=C/c1ccc([N+](=O)[O-])cc1,31.9% (active)
19,CCOC(=O)c1c(-c2ccccc2)oc2cc(Br)c(O)c(C=O)c12,68.6% (active)
20,COc1ccc(Oc2c(Cl)cnn(-c3ccccc3)c2=O)cc1,72.2% (active)
21,COc1ccc2oc(N)c(C=O)c(=O)c2c1,-15.9% (inactive)
22,O=C(Nc1ccccc1Cl)/C(Cl)=C(\Cl)S(=O)c1ccccc1 (configuration not stated),-8.38% (inactive)
23,CC(C)(C)OC(=O)N1CCC(NC(=O)c2[nH]cnc2C(=O)N[C@@H](Cc2ccccc2)C(=O)OCc2ccccc2)CC1,55.3% (active)
24,O=C(c1ccc2c(c1)N(Cc1ccc(F)cc1)C(=O)c1ccccc1S2(=O)=O)N1CCN(c2ccccn2)CC1,-2.23% (inactive)
25,COc1ccc(/C=N/OCC(=O)N(Cc2ccccc2)c2ccccc2C(=O)O)cc1,1.15% (inactive)
26,CC(=O)Nc1ccc(Sc2ccccc2C(=O)N2CCCC2)cn1,-13.6% (inactive)

row,Compound,inhibition
1,COc1ccc(Cl)cc1-c1cc(C(=O)Nc2cc(OC)c(OC)c(OC)c2)[nH]n1,-21.1% (inactive)
2,COc1ccc(-c2nc3n(c(=O)c2C#N)CCS3)c(OC)c1,-26.2% (inactive)
3,Cc1ccc(S(=O)(=O)N(C)CC(=O)OCC(=O)N2CC(=O)Nc3ccccc32)cc1,16.8% (inactive)
4,O=C(NC1=CC(=O)c2ccccc2C1=O)c1ccccc1,15.8% (inactive)
5,CCOC(=O)c1c(NC(=O)CCl)sc(C(=O)N(CC)CC)c1C,44.7% (active)
6,CC(C)Oc1c(Br)cc(Br)cc1/C=N/NC(N)=S,25.2% (inactive)
7,Cc1ccccc1-c1n[nH]c(=S)n1/N=C/c1ccc(-c2ccccc2Br)o1,0.08% (inactive)
8,COc1cccc(OC)c1C(=O)Nc1c(C(=O)N2CCN(c3ccccn3)CC2)oc2ccccc12,-8.35% (inactive)
9,CC(=O)N1CCN(S(=O)(=O)c2c(F)cc(F)c(Cl)c2F)CC1,45.1% (active)
10,O=C(OCC(=O)N1CCCCCC1)c1cnc(Cl)c(Cl)c1,35.9% (active)
11,Cc1cccc(OCC(O)Cn2c(N3CCCCC3)nc3c2c(=O)[nH]c(=O)n3C)c1 (configuration not stated),-4.42% (inactive)
12,COc1ccccc1N(CC(=O)N/N=C(\C)c1ccccc1O)S(=O)(=O)c1ccc(C)cc1,11.1% (inactive)
13,O=C(NCCc1c[nH]c2ccccc12)c1cccc(Br)c1,3.64% (inactive)
14,Cc1ccc(-c2nnc(CN3CCN(C)CC3)o2)cc1,7.87% (inactive)
15,COCCCNC(=O)/C(C#N)=C/c1c(N2CCCCCC2)nc2ccccn2c1=O,11.9% (inactive)
16,Cc1c(Cl)cccc1NC(=O)[C@@]1(CC(=O)O)CC(/C=C/c2ccccc2)=NO1,-4.9% (inactive)
17,Cc1ccc(NS(=O)(=O)c2ccc(C)c(NC(=O)COc3ccc4ccccc4c3)c2)c(C)c1,0.85% (inactive)
18,Cc1ccc(S(=O)(=O)N(C)CC(=O)OCC(=O)Nc2ccccc2)cc1,38.5% (active)
19,Cc1c(CCC(=O)O)c(=O)oc2cc(OCc3ccc(Br)cc3)ccc12,-0.06% (inactive)
20,CC1(C)C(c2cccs2)=[N+]([O-])C2(CCCCC2=O)N1O (configuration not stated),-17.8% (inactive)
21,CCOC(=O)C(C)n1cnc2sc(C)c(C)c2c1=O (configuration not stated),5.44% (inactive)
22,O=C(O)CCn1cc(/C=C/C(=O)c2ccc(Cl)cc2)c(-c2cccc(Br)c2)n1,13.2% (inactive)
23,Cc1ccc(C)c(S(=O)(=O)N2CCN(CC(=O)Nc3ccc([N+](=O)[O-])cc3)CC2)c1,-6.36% (inactive)
24,Cc1ccc(CSc2nnc(-c3cnccn3)n2C)cc1,10.6% (inactive)
25,O=C(Cn1nnc2ccccc2c1=O)Nc1cc(C(F)(F)F)ccc1N1CCOCC1,-7.03% (inactive)
26,CCCCOC(=O)CNc1nnc(SCC(=O)OCC)[nH]c1=O,44.4% (active)

row,Compound,inhibition
1,CCN(CC(=O)NCCCN1CCOCC1)S(=O)(=O)c1cc(Cl)ccc1Cl,-1% (inactive)
2,COc1ccc(C(C[N+](=O)[O-])n2nc(C)cc2C)cc1 (configuration not stated),-13.7% (inactive)
3,O=C(Nc1nccs1)c1cc(S(=O)(=O)N2CCOCC2)c(Cl)cc1Cl,38.2% (active)
4,Cc1nc2ccccc2c(=O)n1NC(=O)c1ccc(Cl)c([N+](=O)[O-])c1,44.2% (active)
5,Cc1ccc(OCC(=O)Nc2ccc(NC(=O)c3cccs3)cc2)c(C)c1,-16.5% (inactive)
6,C#Cc1cc(N2CCN(C(=O)c3ccoc3)CC2)n2nc(-c3cccc(Cl)c3)cc2n1,36.4% (active)
7,COc1ccc(-n2nc(C(=O)Nc3cc(OC)c(OC)c(OC)c3)c3ccccc3c2=O)c(OC)c1,3.92% (inactive)
8,CC(NS(=O)(=O)c1ccc(Br)cc1)C(=O)NCC1CCCO1 (configuration not stated),0.92% (inactive)
9,CSc1nnc(NC(=O)c2nc(S(=O)(=O)Cc3ccc(C)cc3)ncc2Cl)s1,48.5% (active)
10,O=C(COC(=O)Cn1cnc2ccccc2c1=O)NCC12CC3CC(CC(C3)C1)C2,30.5% (active)
11,COc1ccc2sc(-c3ccc(S(C)(=O)=O)cc3)c(-c3ccc(C(N)=O)cc3)c2c1,27.4% (inactive)
12,N#Cc1c(-c2cccs2)nc(SCC(=O)c2ccc(Br)cc2)[nH]c1=O,19.2% (inactive)
13,O=S(=O)(NCc1ccco1)c1cnc(Cl)c(Cl)c1,54.2% (active)
14,Cc1nnc(N/N=C/C2CC=CCC2)[nH]c1=O (configuration not stated),2.83% (inactive)
15,O=C(NCC1CCN(Cc2ccccc2Cl)CC1)Nc1cccc(Cl)c1,-1.08% (inactive)
16,O=C(COC(=O)c1c2c(nc3ccccc13)CCCC2)c1ccc(Br)s1,13.6% (inactive)
17,Cc1ccc(NC(=O)c2c(NC(=O)CCC(=O)O)sc3c2CCCCC3)cc1,1.41% (inactive)
18,Cc1ccc(S(=O)(=O)CCC(=O)OCC(=O)N(C)Cc2ccccc2)cc1,7.91% (inactive)
19,O=C(Nc1nnc(Cc2ccc(Cl)cc2)s1)c1cccnc1,-6.82% (inactive)
20,O=C(CSc1nc2ccc(Nc3nc(N4CCOCC4)nc(N4CCOCC4)n3)cc2s1)NCc1ccco1,-2.81% (inactive)
21,COC(=O)[C@H](Cc1ccccc1)NC(=O)[C@@H]1C[C@H]1[C@@H](NC(=O)OCc1ccccc1)c1ccccc1,62.1% (active)
22,Cc1ccc(NC(=O)COC(=O)CNC(=O)c2ccc(Cl)cc2Cl)cc1S(=O)(=O)N1CCOCC1,13.7% (inactive)
23,CCCC(C(=O)n1nc(C)cc1C)C(NS(=O)(=O)c1ccc(C)cc1)c1ccccc1 (configuration not stated),13.1% (inactive)
24,COc1ccc(CCNC(=O)c2cnc(Cl)c(Cl)c2)cc1,35.6% (active)
25,O=C(Nc1ccc(F)c([N+](=O)[O-])c1)C1CC(=O)N(Cc2ccccc2)C1 (configuration not stated),42.5% (active)

# From PubChem BioAssay AID602195 (The Scripps Research Institute Molecular Screening Center, 2012)
